Calls of active or inactive are those of the source. The calls were made as follows: active = hit-call score of the fitted dose curve at least 0.9, where 1 is the maximum; inactive = score below 0.9.
Assays:
[1] = ATG_ISRE_CIS: Attagene CIS-FACTORIAL HepG2 Assay for human Interferon Regulatory Factor 1 (IRF1) binding to an Interferon-Stimulated Response Element (ISRE) (AID 2282948); details: HepG2 ISRE cis-reporter (Attagene), mRNA transcription readout; actives raise or lower the signal
In short: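 Uses HepG2 liver cells transfected with cis-regulated reporters and measures mRNA 24 h post-dosing through RT-PCR, primer-extension labelling and capillary electrophoresis, with DMSO as negative control.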

[2] = ATG_M_32_CIS: Attagene CIS-FACTORIAL HepG2 Assay for M32 Transcription Factor (Internal Marker) (AID 2282949); details: HepG2 Attagene cis-factorial M32 reporter, mRNA; actives raise or lower the signal;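 also: background control marker of the multiplexed CIS panel rather than a real target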
In short: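 Transient MRTU transfection of HepG2; 24 h compound treatment; TriZol RNA, oligo(dT) RT, reporter PCR, 6-FAM primer extension, HpaI cut, CE. Gain/loss of signal vs DMSO.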

[3] = ATG_M_06_CIS: Attagene CIS-FACTORIAL HepG2 Assay for M06 Transcription Factor (Internal Marker) (AID 2282950); details: HepG2 Attagene CIS-FACTORIAL M06 internal marker reporter; actives raise or lower the signal
In short: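 HepG2 cells transiently transfected with cis-regulated multiple reporter transcription units were exposed to chemical for 24 h; reporter mRNA was quantified by RT-PCR, 6-FAM primer labelling, HpaI digestion and capillary electrophoresis, fitted bidirectionally against DMSO.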

[4] = biological target: Hypoxia-inducible factor 1-alpha (Homo sapiens) (UniProt Q16665); experiment: ATG_HIF1a_CIS: Attagene CIS-FACTORIAL HepG2 Assay for human Hypoxia Inducible Factor 1 (HIF1A) (AID 2282951); details: HepG2 Attagene cis-factorial HIF1a reporter transcription; actives raise or lower the signal
In short: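 HepG2 cells transiently transfected with multiple cis-regulated reporter transcription units measure endogenous transcription factor activity. After 24 h exposure, reporter mRNA is quantified by RT-PCR with 6-FAM labelling, HpaI digestion and capillary electrophoresis. Bidirectional fitting against DMSO.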

[5] = biological target: Hepatocyte nuclear factor 6 (Homo sapiens) (UniProt Q9UBC0); experiment: ATG_HNF6_CIS: Attagene CIS-FACTORIAL HepG2 Assay for human Hepatocyte Nuclear Factor 6 (HNF6) (AID 2282952); details: HepG2 Attagene cis-factorial HNF6 reporter transcription; actives raise or lower the signal
In short: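 Using cis-element reporters in HepG2 liver cells, the assay tracks endogenous factor-driven transcription 24 h post-dosing. Signal comes from 6-FAM-labelled, HpaI-digested RT-PCR fragments, with gain or loss scored against DMSO.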

[6] = biological target: Heat shock factor protein 1 (Homo sapiens) (UniProt Q00613); experiment: ATG_HSE_CIS: Attagene CIS-FACTORIAL HepG2 Assay for human Heat Shock Transcription Factor 1 (HSE) (AID 2282953); details: HepG2 HSE cis-reporter, Attagene RNA transcription; actives raise or lower the signal
In short: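 HepG2 cells transiently transfected with multiple reporter transcription units under cis-regulatory promoter control, measuring endogenous transcription factor activity. After 24 h chemical exposure, reporter mRNA quantified by RT-PCR, fluorescent labelling, HpaI digestion and capillary electrophoresis; bidirectional fit versus DMSO.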

[7] = ATG_MRE_CIS: Attagene CIS-FACTORIAL HepG2 Assay for human Metal Responsive Element (MRE) (AID 2282954); details: HepG2 MRE cis-reporter transcription, Attagene multiplex; actives raise or lower the signal
In short: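 Multiplexed cis-reporter assay in human HepG2 liver cells, 24 h incubation with test chemical. Reporter transcripts measured by RT-PCR and capillary electrophoresis; values from bidirectional curve fitting versus DMSO.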

[8] = ATG_PBREM_CIS: Attagene CIS-FACTORIAL HepG2 Assay for human Phenobarbital-responsive Enhancer Module (PBREM) (AID 2282955); details: HepG2 PBREM cis-reporter, Attagene multiplexed transcription; actives raise or lower the signal
In short: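 HepG2 cells transiently transfected with multiple cis-regulated reporter units measure endogenous transcription factor activity; 24 h compound exposure. Reporter mRNA quantified by RT-PCR, fluorescent labelling, HpaI digestion and capillary electrophoresis; bidirectional fit versus DMSO.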

[9] = ATG_PXRE_CIS: Attagene CIS-FACTORIAL HepG2 Assay for human Pregnane X Receptor Element (PXRE) (AID 2282957); details: HepG2 Attagene CIS-FACTORIAL PXRE reporter, mRNA; actives raise or lower the signal
In short: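 Using HepG2 transfected with multiple reporter transcription units, endogenous factor-driven transcription was scored as reporter mRNA after 24 h exposure.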

[10] = ATG_PPRE_CIS: Attagene CIS-FACTORIAL HepG2 Assay for human Peroxisome Proliferator-activated Response Element (PPRE) (AID 2282958); details: HepG2 PPRE cis-element reporter, Attagene transcription factor profiling; actives raise or lower the signal
In short: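 HepG2 cells are transiently transfected with multiplexed cis-promoter reporter units to report endogenous PPAR activity. After 24 h dosing, reporter mRNA is read by RT-PCR and capillary electrophoresis. Fitting is bidirectional against DMSO.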

[11] = ATG_RORE_CIS: Attagene CIS-FACTORIAL HepG2 Assay for human RAR-related Orphan Receptor Element (RORE) (AID 2282959); details: HepG2 Attagene cis-factorial RORE reporter, mRNA; actives raise or lower the signal
In short: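 HepG2 cells carrying transiently transfected cis-regulated reporter units; RORE-driven reporter mRNA quantified 24 h post-dosing by RT-PCR, 6-FAM primer extension, HpaI digestion and capillary electrophoresis. Bidirectional fit versus DMSO.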

[12] = ATG_Sox_CIS: Attagene CIS-FACTORIAL HepG2 Assay for human SRY-box transcription factor (SOX) (AID 2282960); details: HepG2 Attagene cis-factorial SOX reporter, mRNA; actives raise or lower the signal
In short: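 HepG2 cells transiently transfected with multiple cis-regulated reporter units, then dosed for 24 h. Reporter mRNA quantified by RT-PCR, fluorescent labelling, HpaI digestion and capillary electrophoresis; bidirectional fit versus DMSO.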

[13] = biological target: Transcription factor Sp1 (Homo sapiens) (UniProt P08047); experiment: ATG_Sp1_CIS: Attagene CIS-FACTORIAL HepG2 Assay for human Specificity Protein 1 (Sp1) (AID 2282961); details: HepG2 Sp1 cis-reporter transcription, actives raise or lower the signal
In short: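 HepG2 cells transiently transfected with multiplexed cis-regulated reporter constructs, chemical exposure 24 h. Reporter mRNA quantified by RT-PCR with capillary electrophoresis; bidirectional fit relative to DMSO.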

[14] = ATG_SREBP_CIS: Attagene CIS-FACTORIAL HepG2 Assay for human Sterol Regulatory Element Binding (SREBP) (AID 2282962); details: HepG2 Attagene cis-factorial SREBP reporter, mRNA; actives raise or lower the signal
In short: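 In this cis-format assay, HepG2 liver cells express reporters controlled by promoter elements responsive to native transcription factors. Exposure lasts 24 h; reporter mRNA fluorescence from capillary electrophoresis gives the signal, fitted bidirectionally against DMSO.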

[15] = biological target: Signal transducer and activator of transcription 3 (Homo sapiens) (UniProt P40763); experiment: ATG_STAT3_CIS: Attagene CIS-FACTORIAL HepG2 Assay for human Signal Transducer and Activator of Transcription 3 (STAT3) (AID 2282963); details: HepG2, Attagene cis-factorial STAT3 reporter transcription; actives raise or lower the signal
In short: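 Cis-factorial format: endogenous transcription factors in HepG2 drive transfected reporter units. After 24 h treatment, reporter RNA was reverse-transcribed, amplified, FAM-labelled and HpaI-digested before CE analysis; activity scored in both directions against DMSO.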

[16] = ATG_TA_CIS: Attagene CIS-FACTORIAL HepG2 Assay for human TA Basal Promoter (AID 2282964); details: HepG2 Attagene CIS-factorial TA basal promoter reporter; actives raise or lower the signal
In short: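 HepG2 cells transiently transfected with multiplexed cis-promoter reporter units, dosed 24 h. Reporter mRNA measured by RT-PCR, 6-FAM labelling, HpaI digestion and capillary electrophoresis; bidirectional fit versus DMSO baseline, serving as background control.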

[17] = ATG_TCF_b_cat_CIS: Attagene CIS-FACTORIAL HepG2 Assay for human T-Cell-Factor with beta-catenin (TCF/b-cat) (AID 2282965); details: HepG2 TCF/beta-catenin cis-reporter transcription, actives raise or lower the signal
In short: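 Endogenous TCF/LEF activity read as reporter transcript level via RT-PCR and capillary electrophoresis fluorescence in transfected HepG2, 24 h exposure; gain or loss of signal fitted against DMSO controls.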

[18] = ATG_TAL_CIS: Attagene CIS-FACTORIAL HepG2 Assay for human TAL Basal Promoter (AID 2282966); details: HepG2 Attagene cis-factorial TAL promoter reporter; actives raise or lower the signal;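 also: background control endpoint measuring basal TAL promoter reporter mRNA not a specific factor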
In short: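 After 24 hours of chemical exposure, transfected HepG2 cells yielded RNA that was converted to 6-FAM-labelled, HpaI-digested reporter fragments for capillary electrophoresis. Values derive from bidirectional fitting against DMSO controls.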

[19] = ATG_TGFb_CIS: Attagene CIS-FACTORIAL HepG2 Assay for human Transforming Growth Factor (TGF) (AID 2282967); details: HepG2 Attagene CIS TGFb reporter, mRNA transcription; actives raise or lower the signal
In short: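 HepG2 cells transiently transfected with cis-promoter-driven multiplexed reporter units; 24 h compound exposure. Reporter mRNA measured by RT-PCR, 6-FAM labeling, HpaI digestion and capillary electrophoresis; bidirectional fit versus DMSO baseline.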

[20] = biological target: Paired box protein Pax-6 (Homo sapiens) (UniProt P26367); experiment: ATG_Pax6_CIS: Attagene CIS-FACTORIAL HepG2 Assay for human Paired Box 6 (PAX6) (AID 2282956); details: HepG2 CIS-FACTORIAL PAX6 reporter transcription, RNA readout; actives raise or lower the signal
In short: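 DMSO-referenced bidirectional fits of reporter mRNA fluorescence; HepG2 with transient cis-promoter MRTUs, 24 h post-dose, RT-PCR plus capillary electrophoresis detection.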

Hypoxia-inducible factor 1-alpha (Homo sapiens), sequence (Q16665 whole entry, looked up): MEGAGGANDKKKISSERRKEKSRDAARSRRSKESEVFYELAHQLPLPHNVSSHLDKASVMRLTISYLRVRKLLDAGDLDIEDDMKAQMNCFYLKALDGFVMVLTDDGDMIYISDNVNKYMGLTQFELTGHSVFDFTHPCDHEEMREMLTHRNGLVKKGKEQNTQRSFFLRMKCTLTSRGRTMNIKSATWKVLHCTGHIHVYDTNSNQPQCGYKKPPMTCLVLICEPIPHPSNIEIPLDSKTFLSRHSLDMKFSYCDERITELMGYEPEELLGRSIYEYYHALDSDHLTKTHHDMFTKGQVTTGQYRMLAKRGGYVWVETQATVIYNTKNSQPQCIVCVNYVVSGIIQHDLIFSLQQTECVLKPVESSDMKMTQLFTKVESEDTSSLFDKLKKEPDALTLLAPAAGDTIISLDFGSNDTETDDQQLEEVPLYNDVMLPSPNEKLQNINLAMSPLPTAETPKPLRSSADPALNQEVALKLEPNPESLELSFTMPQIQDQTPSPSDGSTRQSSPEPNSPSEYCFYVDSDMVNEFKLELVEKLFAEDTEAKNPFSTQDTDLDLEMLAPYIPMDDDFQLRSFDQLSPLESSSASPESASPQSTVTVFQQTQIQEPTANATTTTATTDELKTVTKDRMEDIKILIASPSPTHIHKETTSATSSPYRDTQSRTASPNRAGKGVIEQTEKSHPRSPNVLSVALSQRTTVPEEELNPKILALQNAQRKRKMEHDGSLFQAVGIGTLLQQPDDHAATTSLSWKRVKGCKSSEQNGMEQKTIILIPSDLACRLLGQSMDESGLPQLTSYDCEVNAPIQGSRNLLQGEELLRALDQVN
Hepatocyte nuclear factor 6 (Homo sapiens), sequence (Q9UBC0 whole entry, looked up, the tested form may be a part): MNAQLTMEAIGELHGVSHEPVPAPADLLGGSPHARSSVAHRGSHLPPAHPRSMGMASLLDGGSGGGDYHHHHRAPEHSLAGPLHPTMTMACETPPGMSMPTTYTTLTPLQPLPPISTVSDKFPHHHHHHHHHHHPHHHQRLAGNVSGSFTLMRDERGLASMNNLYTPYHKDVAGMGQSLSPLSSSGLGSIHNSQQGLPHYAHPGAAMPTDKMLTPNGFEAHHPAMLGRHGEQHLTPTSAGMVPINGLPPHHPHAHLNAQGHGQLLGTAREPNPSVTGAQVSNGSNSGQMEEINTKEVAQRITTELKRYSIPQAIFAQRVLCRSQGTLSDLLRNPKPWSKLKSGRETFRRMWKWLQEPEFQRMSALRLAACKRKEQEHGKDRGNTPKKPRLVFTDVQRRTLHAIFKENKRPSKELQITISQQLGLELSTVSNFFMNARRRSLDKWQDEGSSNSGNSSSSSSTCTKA
Signal transducer and activator of transcription 3 (Homo sapiens), sequence (P40763 whole entry, looked up): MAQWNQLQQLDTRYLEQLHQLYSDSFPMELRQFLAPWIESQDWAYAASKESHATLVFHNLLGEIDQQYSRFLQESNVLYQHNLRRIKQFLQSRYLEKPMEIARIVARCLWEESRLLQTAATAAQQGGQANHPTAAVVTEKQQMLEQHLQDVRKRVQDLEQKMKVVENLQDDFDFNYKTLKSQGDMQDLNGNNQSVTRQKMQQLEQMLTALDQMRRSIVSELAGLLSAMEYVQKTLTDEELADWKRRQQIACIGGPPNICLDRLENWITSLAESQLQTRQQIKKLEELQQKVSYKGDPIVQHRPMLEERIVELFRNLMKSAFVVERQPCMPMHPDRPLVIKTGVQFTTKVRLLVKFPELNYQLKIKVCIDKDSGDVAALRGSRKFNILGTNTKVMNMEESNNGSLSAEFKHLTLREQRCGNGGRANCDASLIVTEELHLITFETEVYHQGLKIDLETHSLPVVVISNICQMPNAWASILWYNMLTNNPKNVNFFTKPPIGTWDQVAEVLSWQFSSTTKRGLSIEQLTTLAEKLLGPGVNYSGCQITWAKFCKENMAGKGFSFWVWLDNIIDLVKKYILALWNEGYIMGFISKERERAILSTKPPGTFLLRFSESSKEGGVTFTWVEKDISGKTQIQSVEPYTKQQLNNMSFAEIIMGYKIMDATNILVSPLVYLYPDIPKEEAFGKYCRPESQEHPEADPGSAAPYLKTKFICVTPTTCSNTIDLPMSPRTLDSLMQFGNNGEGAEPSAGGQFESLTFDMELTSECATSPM
Heat shock factor protein 1 (Homo sapiens), sequence (Q00613 whole entry, looked up): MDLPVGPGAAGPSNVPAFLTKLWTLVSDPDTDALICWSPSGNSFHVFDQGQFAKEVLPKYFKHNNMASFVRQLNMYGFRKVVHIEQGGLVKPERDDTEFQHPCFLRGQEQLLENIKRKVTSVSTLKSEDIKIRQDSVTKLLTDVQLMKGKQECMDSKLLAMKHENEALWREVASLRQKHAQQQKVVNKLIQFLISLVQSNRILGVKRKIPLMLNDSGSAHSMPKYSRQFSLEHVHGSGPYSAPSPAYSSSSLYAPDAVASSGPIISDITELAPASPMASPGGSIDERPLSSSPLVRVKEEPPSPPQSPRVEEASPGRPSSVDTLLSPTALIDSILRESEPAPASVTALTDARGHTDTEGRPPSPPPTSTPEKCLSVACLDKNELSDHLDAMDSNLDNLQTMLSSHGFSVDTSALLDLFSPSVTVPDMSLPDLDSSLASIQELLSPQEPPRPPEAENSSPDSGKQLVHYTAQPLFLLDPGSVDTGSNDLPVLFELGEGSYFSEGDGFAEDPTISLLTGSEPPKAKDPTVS
Paired box protein Pax-6 (Homo sapiens), sequence (P26367 whole entry, looked up): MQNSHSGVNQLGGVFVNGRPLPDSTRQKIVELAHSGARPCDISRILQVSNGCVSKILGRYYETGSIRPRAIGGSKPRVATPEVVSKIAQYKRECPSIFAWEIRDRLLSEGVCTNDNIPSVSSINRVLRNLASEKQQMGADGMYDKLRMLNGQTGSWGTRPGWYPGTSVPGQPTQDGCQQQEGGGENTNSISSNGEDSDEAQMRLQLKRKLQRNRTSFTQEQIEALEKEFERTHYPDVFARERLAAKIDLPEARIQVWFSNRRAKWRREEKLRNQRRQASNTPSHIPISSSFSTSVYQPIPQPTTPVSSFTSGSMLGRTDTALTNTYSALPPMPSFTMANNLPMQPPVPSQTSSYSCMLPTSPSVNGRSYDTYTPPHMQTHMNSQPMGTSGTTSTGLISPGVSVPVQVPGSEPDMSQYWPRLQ
Transcription factor Sp1 (Homo sapiens), sequence (P08047 whole entry, looked up): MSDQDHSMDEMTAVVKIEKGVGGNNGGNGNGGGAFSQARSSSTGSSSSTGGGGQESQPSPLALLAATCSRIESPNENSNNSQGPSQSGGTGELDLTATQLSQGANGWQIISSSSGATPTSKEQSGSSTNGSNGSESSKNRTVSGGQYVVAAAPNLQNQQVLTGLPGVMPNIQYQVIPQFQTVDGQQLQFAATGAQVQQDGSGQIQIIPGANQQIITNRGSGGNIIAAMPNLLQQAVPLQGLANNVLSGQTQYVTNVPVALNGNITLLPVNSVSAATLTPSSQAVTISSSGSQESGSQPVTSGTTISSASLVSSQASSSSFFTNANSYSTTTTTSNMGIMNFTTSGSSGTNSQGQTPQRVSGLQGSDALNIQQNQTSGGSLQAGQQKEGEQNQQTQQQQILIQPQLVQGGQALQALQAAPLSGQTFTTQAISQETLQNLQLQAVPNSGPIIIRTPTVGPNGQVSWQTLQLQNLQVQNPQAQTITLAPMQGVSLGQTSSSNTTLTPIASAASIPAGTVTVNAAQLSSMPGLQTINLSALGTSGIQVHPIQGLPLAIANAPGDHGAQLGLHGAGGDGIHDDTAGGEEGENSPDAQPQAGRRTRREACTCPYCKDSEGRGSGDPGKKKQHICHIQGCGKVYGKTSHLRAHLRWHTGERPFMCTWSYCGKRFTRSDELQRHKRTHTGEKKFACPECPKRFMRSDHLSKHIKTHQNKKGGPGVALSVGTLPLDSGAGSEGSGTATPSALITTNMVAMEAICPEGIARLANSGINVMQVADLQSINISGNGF

Compound: C=C(C)C(=O)OCCCCOC(=O)C(=C)C
- outcome [1]: inactive
- outcome [2]: inactive
- outcome [3]: inactive
- outcome [4]: inactive
- outcome [5]: inactive
- outcome [6]: inactive
- outcome [7]: inactive
- outcome [8]: inactive
- outcome [9]: inactive
- outcome [10]: inactive
- outcome [11]: inactive
- outcome [12]: inactive
- outcome [13]: inactive
- outcome [14]: inactive
- outcome [15]: inactive
- outcome [16]: inactive
- outcome [17]: inactive
- outcome [18]: inactive
- outcome [19]: inactive

Compound: O=CCCl
- AC50 [1]: 51.9 µM (active)
- outcome [2]: inactive
- outcome [3]: inactive
- AC50 [4]: 55 µM (active)
- AC50 [5]: 32.6 µM (active)
- AC50 [6]: 48.6 µM (active)
- AC50 [7]: 43.2 µM (active)
- AC50 [8]: 25.2 µM (active)
- AC50 [20]: 42.5 µM (active)
- AC50 [9]: 37.2 µM (active)
- outcome [11]: inactive
- outcome [12]: inactive
- AC50 [14]: 26.6 µM (active)
- outcome [15]: inactive
- AC50 [16]: 182 µM (active)
- outcome [17]: inactive
- outcome [19]: inactive

Compound: C=CC(=O)[O][Sn]([CH2]CCC)([CH2]CCC)[CH2]CCC
- outcome [1]: inactive
- outcome [2]: inactive
- outcome [3]: inactive
- outcome [4]: inactive
- AC50 [5]: 0.657 µM (active)
- AC50 [6]: 0.645 µM (active)
- AC50 [7]: 0.412 µM (active)
- AC50 [8]: 0.321 µM (active)
- AC50 [20]: 0.52 µM (active)
- AC50 [9]: 0.744 µM (active)
- outcome [11]: inactive
- AC50 [12]: 670 nM (active)
- AC50 [14]: 0.189 µM (active)
- AC50 [15]: 657 nM (active)
- outcome [16]: inactive
- outcome [17]: inactive
- outcome [18]: inactive
- AC50 [19]: 367 nM (active)

Compound: Oc1cccc(-c2ccccc2)c1
- outcome [1]: inactive
- outcome [2]: inactive
- outcome [3]: inactive
- outcome [4]: inactive
- outcome [5]: inactive
- outcome [6]: inactive
- outcome [7]: inactive
- outcome [8]: inactive
- outcome [20]: inactive
- AC50 [9]: 27.2 µM (active)
- outcome [11]: inactive
- outcome [12]: inactive
- AC50 [13]: 168 µM (active)
- AC50 [14]: 64.2 µM (active)
- outcome [15]: inactive
- outcome [16]: inactive
- outcome [17]: inactive
- outcome [18]: inactive

From PubChem BioAssay (EPA / NIEHS)
